CYP2C9 inhib – blocks human cytochrome P450 2C9. 20% of 96,000 active. inhibition, % at 5 µM. CYP2C9 Supersomes, luciferin-H conversion, luminescence;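 active means blocking of liver enzyme CYP2C9 beyond about 50% at 5 µM, limit read from the data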
CYP2C19 activ – activators of human cytochrome P450 2C19 | activation factor at 5 µM | recombinant CYP2C19, luciferin-H EGE luminescence; active compounds read high; 0 = fully inhibited enzyme, 1 = untreated enzyme | 96,000 tested, under 10 active | P33261;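 active means activation factor of at least 2 at 5 µM in the primary screen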;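 further: 0 = wells with 2.5 mM tranylcypromine and 1 = vehicle-only wells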
CYP2C9 act – increases human cytochrome P450 2C9 activity; P11712; recombinant CYP2C9, luciferin-H conversion, luminescence; active compounds read high; factor 1 = untreated enzyme, 0 = blocked; activation factor at 5 µM; 1.4% of 96,000 active; AID 1024;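 active means activation factor of 2 or more for CYP2C9 at a 5 µM dose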;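 further: 0 = sulfaphenazole-blocked wells and 1 = vehicle-only wells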
CYP2C19 inhib – blocks human cytochrome P450 2C19; inhibition, % at 5 µM; 21% of 96,000 active; P33261; CYP2C19 Supersomes, luciferin-H EGE luminescence, 30 min;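 active means CYP2C19 inhibition above a set limit at 5 µM in the primary screen, cut at about 50% in these data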;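 further: plate controls were negative control wells for no effect and 2.5 mM tranylcypromine positive control for full effect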
sEH act – increases human soluble epoxide hydrolase activity. purified human sEH enzymatic activity, activator screen. 0.04% of 91,000 active. P34913. activation, % at 2 µM. AID 717; in the data active means activation above about 37%
Target sequence (P34913 whole entry, looked up): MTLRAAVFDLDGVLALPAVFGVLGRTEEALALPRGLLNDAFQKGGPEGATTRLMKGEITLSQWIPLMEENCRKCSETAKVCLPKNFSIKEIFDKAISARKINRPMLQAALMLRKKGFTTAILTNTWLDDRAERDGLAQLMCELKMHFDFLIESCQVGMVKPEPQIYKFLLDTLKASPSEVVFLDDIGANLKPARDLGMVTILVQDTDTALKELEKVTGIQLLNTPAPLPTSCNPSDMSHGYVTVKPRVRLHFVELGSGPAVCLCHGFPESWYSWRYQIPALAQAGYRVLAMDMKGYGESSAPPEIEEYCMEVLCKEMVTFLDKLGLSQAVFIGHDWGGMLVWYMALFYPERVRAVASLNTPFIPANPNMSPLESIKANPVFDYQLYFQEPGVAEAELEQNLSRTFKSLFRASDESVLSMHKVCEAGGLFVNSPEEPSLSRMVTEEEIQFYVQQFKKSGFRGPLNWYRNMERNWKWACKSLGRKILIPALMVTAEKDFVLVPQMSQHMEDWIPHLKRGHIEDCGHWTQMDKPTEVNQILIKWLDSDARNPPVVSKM
sEH inh – inhibitors of human soluble epoxide hydrolase; inhibition, % at 2 µM; 0.34% of 91,000 active; P34913; recombinant human sEH enzymatic activity assay; AID 707; in the data active means inhibition above about 80%
* = called active by the depositor; x = not tested or not shown. Sampled rows, rich in hits. Any-hit rate of the full collection: about 27%.

SMILES	CYP2C9 inhib	CYP2C19 activ	CYP2C9 act	CYP2C19 inhib	sEH act	sEH inh
O=C(NCCc1ccccc1F)C1CCCN1S(=O)(=O)c1ccc2ccccc2c1 (centres undefined)	x	x	x	x	-3	6
CC(C)NC(=O)CSc1nc2ccccc2n1-c1ccccc1	x	x	x	x	4	-5
COc1cccc(N2C(=O)N(c3ccccc3Cl)C3CS(=O)(=O)CC32)c1 (centres undefined)	26	0.6	0.7	44	-9	4
C/C=C/c1ccc(OCCCCN2C(=O)NC(C)(C)C2=O)c(OC)c1	22	0.7	0.8	33	4	-4
O=C(CN1CCN(C(=O)c2ccco2)CC1)Nc1cc(C(F)(F)F)ccc1Cl	47	0.7	0.5	29	-5	6
C=CCn1c(SCc2ccc(Cl)cc2)nc2c1c(=O)[nH]c(=O)n2C	33	0.5	0.7	45	-7	8
Cc1c(C(=O)NCC2COc3ccccc3O2)oc2ccc(S(=O)(=O)N(C)C3CCCCC3)cc12 (centres undefined)	95*	0.5	0	49	6	-9
COc1ccc(S(=O)(=O)N(C)CC(=O)O)c2ccccc12	28	0.9	0.7	8	-1	4
CCCN1C(=O)c2ccccc2NC1c1ccc(OC)cc1OC (centres undefined)	53*	0.4	0.5	63*	-4	4
CCOCCCNC(=S)NCCNc1nc2c(C)cccc2cc1C#N	-34	0.7	1.3	35	8	-6
CCOC(=O)C1=C(N)Oc2cc(C)n(C)c(=O)c2C1c1ccncc1 (centres undefined)	73*	0.3	0.3	72*	x	x
O=C(COC(=O)C1CC(=O)N(c2ccc3c(c2)OCCO3)C1)NC1CCCc2ccccc21 (centres undefined)	21	1	0.8	4	-11	10
N#C/C(=C\c1ccc[nH]1)S(=O)(=O)c1ccccc1	-446	0.5	5.5*	47	2	2
O=C(Nc1ccc(F)cc1F)c1ccco1	6	1.1	0.9	-6	2	-3
CS(=O)(=O)N1CCc2cc(-c3csc(NC(=O)C(c4ccccc4)c4ccccc4)n3)ccc21	58*	0.9	0.4	11	-3	4
CCc1ccccc1NC(=O)c1cc(C2CC2)on1	-141	0.7	2.4*	35	-18	22
CCO/N=C(/C)c1c(O)c(C)c(-c2ccccc2)n(-c2ccccc2)c1=O	x	x	x	x	-5	7
CCc1ccc2[nH]c(=O)c(CN(Cc3ccc(F)cc3)C(c3nnnn3CCN3CCOCC3)C(C)C)cc2c1 (centres undefined)	-1	0.9	1	8	3	-6
O=C(NCc1ccco1)c1cnn2c1NC(c1ccc(Br)cc1)CC2C(F)(F)F (centres undefined)	87*	0.3	0.1	66*	9	-10
COc1cccc(C(=O)N2CCN(C3CCC(c4ccccc4)CC3)CC2)c1 (centres undefined)	34	0.1	0.7	91*	x	x
O=C(NCC1CCCO1)C12CN(Cc3ccccc3)CC1C(c1cccc([N+](=O)[O-])c1)=NO2 (centres undefined)	18	0.7	0.8	33	-9	7
COc1cccc(CNC(=O)Cn2cc3c(n2)CCCCC3)c1	-140	0.1	2.4*	92*	3	1
CCn1nc2cc(C(=O)NCCc3cccs3)ccc2c1OC	4	0.8	1	15	-14	15
CC1=C([N+](=O)[O-])C(c2cccc(Br)c2)C2=C(N1)c1ccccc1C2=O (centres undefined)	98*	0.1	0	88*	3	-1
O=C(COC(=O)Cc1ccc(S(=O)(=O)N2CCCCC2)s1)Nc1ccc2c(c1)OCO2	98*	0.3	0	66*	-13	12
SMILES	CYP2C9 inhib	CYP2C19 activ	CYP2C9 act	CYP2C19 inhib	sEH act	sEH inh
CC(O)C(NS(=O)(=O)c1ccc(Cl)cc1)C(=O)OCc1nnc(-c2ccccc2)o1 (centres undefined)	4	1	1	2	9	-8
CC(=O)c1ccc(OCC(O)CN2C(C)(C)CC(O)CC2(C)C)cc1 (centres undefined)	38	0.9	0.6	12	19	-23
O=C(Cc1ccccc1)NCCSCc1ccco1	-2	0.7	1	31	1	1
CC1=C(C(=O)N2CCCCC2)C(c2cccs2)NC(=O)N1 (centres undefined)	-36	1.2	1.4	-16	-5	9
COc1ccc(-c2nc(-c3cccs3)c(-c3cccs3)[nH]2)cc1OC	81*	0.2	0.2	83*	2	-2
COCCCNC(=O)c1c(N)n(/N=C/c2cccs2)c2nc3ccccc3nc12	67*	0.5	0.3	48	x	x
COc1ccc(Cl)cc1NC(=O)CC(C)c1ccccc1 (centres undefined)	-296	0.2	4*	85*	-8	8
Cc1ccc(CS(=O)(=O)Cc2ccc(C(=O)NCc3ccccn3)o2)cc1	3	0.9	1	12	0	-1
CC1CCCCN1C(=O)Cc1ccc(Cl)cc1 (centres undefined)	31	0	0.7	96*	4	0
c1ccc2c(c1)sc1nnnn12	1	1	1	1	1	-2
CCOc1ccc(NC(C)c2cc(Cl)ccc2O)cc1 (centres undefined)	79*	0.4	0.2	62*	-1	6
O=S(=O)(NCCC1=CCCCC1)c1cccc(S(=O)(=O)N2CCOCC2)c1	75*	0.2	0.2	76*	-1	0
O=C(NC(C(=O)c1ccccc1)n1c(=O)cc[nH]c1=S)c1ccccc1 (centres undefined)	x	x	x	x	-7	7
CCOC(=O)c1cc(-c2ccccc2)sc1NC(=O)CSc1nnnn1C	26	0.7	0.7	33	4	-7
Cc1cccc(OCc2nnc(SCc3nc4ccccc4c(=O)[nH]3)o2)c1	48	0.5	0.5	54*	5	-7
COC(=O)C1=C(C)NC2=C(C1c1ccc(O)cc1)S(=O)(=O)c1ccccc12 (centres undefined)	87*	0.4	0.1	62*	-7	8
Cc1cc(C)cc(NC(=O)c2cccn2-c2ncc(C(F)(F)F)cc2Cl)c1	20	0.5	0.8	50	-8	10
COc1ccc(NC(=O)CSc2nnc(-c3ccccc3C)n2C)cc1	20	0.8	0.8	19	-4	2
CCCOc1ccc(S(=O)(=O)NCCN2CCOCC2)c2ccccc12	44	0	0.6	99*	6	-8
O=C(c1cccc2c1C(=O)N(Cc1cccnc1)C2)N1CCN(c2ccccc2)CC1	0	0.8	1	23	-8	9
CCCc1cc(=O)oc2cc3occ(C)c3cc12	76*	0.3	0.2	71*	7	-9
C=CCN(CC=C)C(=O)C(=O)c1cc(C)n(-c2ccc([N+](=O)[O-])cc2)c1C	44	0	0.6	98*	0	1
CCCCCC(=O)N/N=C(\C)c1ccc(Cl)cc1	32	0.5	0.7	48	-34	34
O=C1CCCC2=C1C(c1ccco1)Nc1ccc(C(=O)c3ccccc3)cc1N2 (centres undefined)	32	0.7	0.7	34	x	x
COC(=O)CNc1c(-c2ccccc2)nc2ccc(Br)cn12	77*	0.3	0.2	69*	-15	13

Assay outcomes from PubChem BioAssay.
